# Measurements reported in PubChem BioAssay AID1159580 (chemical genetic matrix, 2015).
# Hit rate of the full screen: of about 5,500 compounds, about 2,000 (36%) were called active. Inconclusive results (about 18%) are left out. This is one part of the list. Unmarked numbers belong to inactive results. Cut-off read from the data, not from the text of the source: active = normalized growth mostly below about 0.91 (no sharp cut-off); inconclusive = no clear call, values can overlap the other calls; inactive = mostly above about 0.92.
# Experiment: chemical genetic growth profiling, strain panel (AID 1159580);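 note: tested at 20 µM; growth read once vehicle control cultures reached saturation at 30 °C; 1 = growth at the plate median or of vehicle wells; lower values mean less growth of the strain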
# Settings: S. cerevisiae deletion strains, growth OD
# [1] = locus YHR030C, strain SLT2, stronger effect = lower value
# [2] = locus YHR079C, strain IRE1, stronger effect = lower value
# [3] = locus YJL095W, strain BCK1, stronger effect = lower value
# [4] = locus YJR066W, strain TOR1, stronger effect = lower value
# [5] = locus YLR113W, strain HOG1, stronger effect = lower value
# [6] = locus YNL183C, strain NPR1, stronger effect = lower value
# [7] = locus YOR231W, strain MKK1, stronger effect = lower value
# [8] = locus YPL256C, strain CLN2, stronger effect = lower value
compound,measurement,setting,value
Cc1ccccc1/C=C/c1c[nH]c2ccccc12,normalized growth,"locus YAR019C, strain CDC15, stronger effect = lower value",0.937
same,normalized growth,"locus YBL105C, strain PKC1, stronger effect = lower value",0.961
same,normalized growth,"locus YBR135W, strain CKS1, stronger effect = lower value",0.946
same,normalized growth,"locus YBR136W, strain MEC1, stronger effect = lower value",0.954
same,normalized growth,"locus YBR160W, strain CDC28, stronger effect = lower value",0.951
same,normalized growth,"locus YDL017W, strain CDC7, stronger effect = lower value",0.955
same,normalized growth,"locus YDL028C, strain MPS1, stronger effect = lower value",0.963
same,normalized growth,"locus YDL101C, strain DUN1, stronger effect = lower value",0.953
same,normalized growth,"locus YDL108W, strain KIN28, stronger effect = lower value",0.949
same,normalized growth,"locus YDL132W, strain cdc53, stronger effect = lower value",0.942
same,normalized growth,"locus YDL214C, strain PRR2, stronger effect = lower value",0.902
same,normalized growth,"locus YDR052C, strain DBF4, stronger effect = lower value",0.95
same,normalized growth,"locus YDR054C, strain cdc34, stronger effect = lower value",0.985
same,normalized growth,"locus YDR226W, strain ADK1, stronger effect = lower value",0.949
same,normalized growth,"locus YDR477W, strain SNF1, stronger effect = lower value",0.924
same,normalized growth,"locus YER123W, strain YCK3, stronger effect = lower value",0.855
same,normalized growth,"locus YER133W, strain GLC7, stronger effect = lower value",0.906
same,normalized growth,"locus YFL009W, strain cdc4, stronger effect = lower value",0.945
same,normalized growth,"locus YFL029C, strain CAK1, stronger effect = lower value",0.92
same,normalized growth,"locus YFR003C, strain YPI1, stronger effect = lower value",0.958
same,normalized growth,"locus YFR019W, strain FAB1, stronger effect = lower value",0.924
same,normalized growth,"locus YFR028C, strain CDC14, stronger effect = lower value",0.955
same,normalized growth,"locus YGR040W, strain KSS1, stronger effect = lower value",0.916
same,normalized growth,"locus YGR052W, strain FMP48, stronger effect = lower value",0.965
same,normalized growth,"locus YGR092W, strain DBF2, stronger effect = lower value",0.858
same,normalized growth,[1],0.921
same,normalized growth,[2],0.948
same,normalized growth,"locus YHR082C, strain KSP1, stronger effect = lower value",0.937
same,normalized growth,"locus YHR205W, strain SCH9, stronger effect = lower value",0.88
same,normalized growth,"locus YIL147C, strain SLN1, stronger effect = lower value",0.956
same,normalized growth,[3],0.946
same,normalized growth,"locus YJL128C, strain PBS2, stronger effect = lower value",0.906
same,normalized growth,"locus YJL157C, strain FAR1, stronger effect = lower value",0.895
same,normalized growth,"locus YJR016C, strain ILV3, stronger effect = lower value",0.952
same,normalized growth,"locus YJR066W, strain TOR1 (second series), stronger effect = lower value",0.882
same,normalized growth,[4],0.955
same,normalized growth,"locus YKL048C, strain ELM1, stronger effect = lower value",0.948
same,normalized growth,"locus YKL067W, strain YNK1, stronger effect = lower value",0.91
same,normalized growth,"locus YKL101W, strain HSL1, stronger effect = lower value",0.94
same,normalized growth,"locus YKL193C, strain SDS22, stronger effect = lower value",0.948
same,normalized growth,"locus YKL203C, strain TOR2, stronger effect = lower value",0.989
same,normalized growth,[5],0.784 (active)
same,normalized growth,"locus YLR133W, strain CKI1, stronger effect = lower value",0.931
same,normalized growth,"locus YLR403W, strain SFP1, stronger effect = lower value",0.893
same,normalized growth,"locus YML070W, strain DAK1, stronger effect = lower value",0.891
same,normalized growth,"locus YMR001C, strain CDC5, stronger effect = lower value",0.937
same,normalized growth,"locus YMR205C, strain PFK2 (second series), stronger effect = lower value",0.934
same,normalized growth,"locus YMR277W, strain FCP1, stronger effect = lower value",0.959
same,normalized growth,"locus YNL006W, strain LST8, stronger effect = lower value",0.955
same,normalized growth,"locus YNL020C, strain ARK1, stronger effect = lower value",0.912
same,normalized growth,"locus YNL161W, strain CBK1, stronger effect = lower value",0.953
same,normalized growth,[6],0.94
same,normalized growth,"locus YNL207W, strain RIO2, stronger effect = lower value",0.948
same,normalized growth,"locus YNL222W, strain SSU72, stronger effect = lower value",0.946
same,normalized growth,"locus YNL307C, strain MCK1 (second series), stronger effect = lower value",0.941
same,normalized growth,"locus YOL078W, strain AVO1, stronger effect = lower value",0.946
same,normalized growth,"locus YOL136C, strain PFK27, stronger effect = lower value",0.887
same,normalized growth,"locus YOR061W, strain CKA2, stronger effect = lower value",0.895
same,normalized growth,"locus YOR119C, strain RIO1, stronger effect = lower value",0.943
same,normalized growth,[7],0.923
same,normalized growth,"locus YOR329C, strain SCD5, stronger effect = lower value",0.961
same,normalized growth,"locus YPL031C, strain PHO85, stronger effect = lower value",0.914
same,normalized growth,"locus YPL153C, strain RAD53, stronger effect = lower value",0.931
same,normalized growth,"locus YPL204W, strain HRR25, stronger effect = lower value",0.941
same,normalized growth,"locus YPL209C, strain IPL1, stronger effect = lower value",0.95
same,normalized growth,[8],0.91
same,normalized growth,"locus YPR025C, strain CCL1, stronger effect = lower value",0.955
same,normalized growth,"locus YPR106W, strain ISR1, stronger effect = lower value",0.964
same,normalized growth,"locus YPR111W, strain DBF20, stronger effect = lower value",0.952
same,normalized growth,"strain NNK1, stronger effect = lower value",0.961
same,normalized growth,"strain TSCII, stronger effect = lower value",0.947
Cc1ccccc1/C=C/C1=NCCN1,normalized growth,"locus YAL013W, strain DEP1, stronger effect = lower value",0.997
same,normalized growth,"locus YAL040C, strain CLN3, stronger effect = lower value",1.09
same,normalized growth,"locus YCL061C, strain MRC1 (second series), stronger effect = lower value",1.01
same,normalized growth,"locus YDR150W, strain NUM1, stronger effect = lower value",1.02
same,normalized growth,"locus YDR363W, strain ESC2, stronger effect = lower value",0.999
same,normalized growth,"locus YER002W, strain NOP16, stronger effect = lower value",1.01
same,normalized growth,"locus YGR078C, strain PAC10, stronger effect = lower value",0.982
same,normalized growth,"locus YJR075W, strain HOC1, stronger effect = lower value",0.997
same,normalized growth,"locus YMR263W, strain SAP30, stronger effect = lower value",0.995
same,normalized growth,"locus YMR307W, strain GAS1, stronger effect = lower value",0.978
same,normalized growth,"locus YNL175C, strain NOP13, stronger effect = lower value",1
same,normalized growth,"locus YNL197C, strain WHI3, stronger effect = lower value",0.993
same,normalized growth,"locus YNL224C, strain SQS1, stronger effect = lower value",0.991
same,normalized growth,"locus YOR083W, strain WHI5 (second series), stronger effect = lower value",0.991
Cc1c[nH]c2ccccc12,normalized growth,[1],0.992
same,normalized growth,[2],0.979
same,normalized growth,[3],0.999
same,normalized growth,[4],0.94
same,normalized growth,[5],0.945
same,normalized growth,[6],0.927
same,normalized growth,[7],1
same,normalized growth,[8],1.02
